# Reference: PubChem BioAssay (NCI)
# The panel holds about 79,000 compounds, 15% with a hit somewhere; the sample as a whole holds those more often. Unmarked numbers belong to inactive results. The source made the active and inactive calls. Cut-off read from the data, not from the text of the source: active = growth inhibition above about 70%; inactive = the rest.
# What was measured:
# [1] = NCI Yeast Anticancer Drug Screen. Data for the rad50 strain (AID 155);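 note: 0% = growth of vehicle-only cultures of the same strain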; details: S. cerevisiae rad50 strain growth inhibition, stronger effect = higher value
# Outline: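 Yeast carrying a defined DNA repair defect were exposed to test compounds, and growth was compared with vehicle-treated controls to give percent inhibition.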
# [2] = NCI Yeast Anticancer Drug Screen. Data for the mec2-1 strain (AID 157); details: S. cerevisiae mec2-1 strain, stronger effect = higher value
# Outline: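 Growth inhibition is read against vehicle-treated controls after compound exposure of the mec2-1 yeast strain, which is defective in DNA damage repair or cell cycle control.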
# [3] = NCI Yeast Anticancer Drug Screen. Data for the sgs1 mgt1 strain (AID 161);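 note: 0% = growth of cultures given vehicle only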; details: S. cerevisiae sgs1 mgt1 strain, stronger effect = higher value
# Outline: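 This yeast growth screen uses a strain with defined DNA-repair lesions; compound-treated growth is compared with vehicle-treated growth.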
# [4] = NCI Yeast Anticancer Drug Screen. Data for the cln2 rad14 strain (AID 165);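 note: 0% = growth equal to vehicle treated cultures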; details: S. cerevisiae cln2 rad14 strain, stronger effect = higher value
# Outline: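 Growth inhibition, relative to vehicle-treated controls, is the read-out. The test organism is a yeast strain with defined genetic alterations, cln2 rad14.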
# [5] = NCI Yeast Anticancer Drug Screen. Data for the bub3 strain (AID 167); details: S. cerevisiae bub3 mutant strain, stronger effect = higher value
# Outline: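 Compounds were applied to a genetically altered yeast strain carrying a cell-cycle control defect. Growth inhibition was scored against vehicle-treated controls.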
# [6] = NCI Yeast Anticancer Drug Screen. Data for the mlh1 rad18 strain (AID 175); details: S. cerevisiae mlh1 rad18 strain growth inhibition, stronger effect = higher value
# Outline: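 Cells of a genetically altered yeast strain, deficient in DNA damage repair, were treated with compound. Their growth was then compared with that of vehicle-treated cultures to give inhibition.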
# [7] = at 5.0 µM (retest, dose inferred, filed as 0.5)
# [8] = at 50.0 µM (retest, dose inferred, filed as 5.0)
Compound,"growth inhibition [1, 7]","growth inhibition [1, 8]",growth inhibition ([1]; at 50.0 µM),"growth inhibition [2, 7]","growth inhibition [2, 8]",growth inhibition ([2]; at 50.0 µM),"growth inhibition [3, 7]","growth inhibition [3, 8]",growth inhibition ([3]; at 50.0 µM),"growth inhibition [4, 7]","growth inhibition [4, 8]",growth inhibition ([4]; at 50.0 µM),"growth inhibition [5, 7]","growth inhibition [5, 8]",growth inhibition ([5]; at 50.0 µM),"growth inhibition [6, 7]","growth inhibition [6, 8]",growth inhibition ([6]; at 50.0 µM)
COc1ccccc1NC(=O)/C(=C/c1ccccc1)C(C)=O,-1%,12%,48.6%,-2%,-2%,-3.05%,11%,12%,16.7%,1%,21%,49.1%,-2%,25%,-4.75%,3%,26%,66.5%
CC1CC(C)CC(C(O)(C(=O)O)C2CC(C)CC(C)C2)C1 (configuration not stated),23%,99% (active),99.2% (active),18%,99% (active),97% (active),10%,99% (active),99.5% (active),82% (active),100% (active),78.5% (active),29%,-34%,94% (active),18%,99% (active),99.5% (active)
Cc1cc(NC(=S)SCc2ccc(Cl)cc2)ccc1Br,35%,98% (active),91.3% (active),26%,99% (active),92.7% (active),47%,99% (active),91.3% (active),37%,99% (active),88.8% (active),55%,100% (active),91.2% (active),25%,99% (active),91.2% (active)
CC(C)=NOc1ccc([N+](=O)[O-])cc1[N+](=O)[O-],19%,87% (active),89.9% (active),11%,81% (active),53%,17%,84% (active),54.1%,2%,48%,30.5%,4%,81% (active),55.3%,5%,93% (active),71.3% (active)
Cc1cc(NCCCCCCNc2cc(C)nc3cc(N(C)C)ccc23)c2ccc(N(C)C)cc2n1,11%,90% (active),68.5%,0%,96% (active),85.2% (active),9%,95% (active),26.7%,8%,79% (active),13%,-7%,96% (active),1.15%,7%,92% (active),7.45%
Cc1ccccc1C(=O)C(C)c1ccccc1 (configuration not stated),-19%,-6%,6.35%,-8%,-4%,9.25%,-2%,-7%,12.5%,-35%,-5%,44.4%,-8%,3%,4.5%,-24%,4%,-9.2%
CN(C)c1ccc(/C=C/c2nc3ccccc3s2)cc1,8%,79% (active),3.1%,14%,60%,23.6%,-3%,91% (active),4.3%,-3%,14%,36.4%,-3%,1%,-2.45%,30%,91% (active),83.3% (active)
CCCCN(C(=O)c1ccccc1)C1CCC(=O)c2[nH]c3ccccc3c21 (configuration not stated),-3%,1%,85.5% (active),-15%,-28%,89.3% (active),-7%,20%,76% (active),-13%,-1%,83.5% (active),-18%,12%,80.6% (active),2%,-15%,69.5%
CC(C)=C1C=C2CCC3C(C)(C(=O)O)CCCC3(C)C2CC1 (configuration not stated) (tested in a mixture with another compound),-4%,90% (active),72.5% (active),-5%,61%,40.1%,-5%,48%,59.4%,-5%,47%,20.3%,-7%,98% (active),38.8%,-1%,76% (active),60.8%
Cc1cc(S(=O)(=O)c2ccc(Cl)cc2)nc(S(=O)(=O)c2ccc(Cl)cc2)c1C#N,45%,78% (active),82.1% (active),43%,91% (active),87.2% (active),99% (active),90% (active),85.2% (active),99% (active),91% (active),84.7% (active),99% (active),83% (active),80.4% (active),42%,89% (active),80.2% (active)
CC(Br)C(=O)c1ccc2cc(Cl)c3ccccc3c2c1 (configuration not stated),-2%,99% (active),-10.3%,5%,99% (active),31.4%,7%,99% (active),46.3%,-4%,99% (active),-16.8%,0%,99% (active),67.8%,7%,99% (active),39.1%
O=C1/C(=C/c2cccc([N+](=O)[O-])c2)CCCc2ccccc21,4%,92% (active),73.5% (active),7%,94% (active),68.8%,13%,94% (active),83.2% (active),-5%,91% (active),70.7% (active),20%,94% (active),84.8% (active),9%,93% (active),75.9% (active)
CCCCSc1nc2c([nH]1)c(=S)n(C)c(=S)n2C,2%,80% (active),63.5%,20%,91% (active),82% (active),12%,67%,55.5%,-5%,85% (active),69.7%,-12%,92% (active),66.3%,-7%,86% (active),81.2% (active)
O=C(c1cccnc1)N(C1CCCCC1)C1CCCCC1,3%,4%,2.25%,-2%,8%,-6.85%,2%,6%,3.4%,1%,9%,11.8%,1%,12%,0.35%,-10%,6%,-2.25%
CC(C)(C)C(=O)CC(=O)C(F)(F)C(F)(F)C(F)(F)F.CC(C)(C)C(=O)CC(=O)C(F)(F)C(F)(F)C(F)(F)F.CC(C)(C)C(=O)CC(=O)C(F)(F)C(F)(F)C(F)(F)F.[Er],92% (active),28%,92.5% (active),65%,9%,91% (active),43%,38%,91.2% (active),40%,38%,88.8% (active),40%,34%,91.2% (active),90% (active),26%,65.8%
O=C(c1ccc(O)c(Br)c1)c1cc(Br)ccc1O,66%,98% (active),95.7% (active),77% (active),98% (active),96.9% (active),73% (active),98% (active),97.8% (active),86% (active),99% (active),95.3% (active),85% (active),97% (active),96% (active),78% (active),98% (active),95.9% (active)
CC(O)c1c2ccccc2cc2ccccc12 (configuration not stated),-17%,72% (active),84.4% (active),-7%,58%,39.3%,1%,72% (active),37.6%,-32%,50%,16.8%,-1%,81% (active),50.5%,-13%,85% (active),78.8% (active)
Clc1ccc(C2=C(c3ccccc3)C(c3ccc(Cl)cc3)N3C(=N[C@H]4CCCC[C@@H]43)N2)cc1 (some centres not stated),4%,15%,88.2% (active),9%,7%,88.4% (active),-14%,-27%,89.3% (active),-1%,-5%,90% (active),-1%,-1%,87.7% (active),7%,7%,91.5% (active)
COc1ccc2c(c1)c(=O)c1c(NCCN(C)C)ccc3nnn2c31,13%,51%,28.2%,-18%,14%,14.4%,6%,4%,10.2%,-13%,37%,18.9%,-4%,43%,11.6%,-10%,-12%,79.7% (active)
